# Assay outcomes from PubChem.
# Rab9 promoter act – activators of Rab9 promoter. Potency, µM (top dose mostly 9.22 µM), for inactives: at the highest dose activation, negative = inhibition, hits mostly activators. hit rate 2.8% among 320,000. Huh7 Rab9 promoter-luciferase reporter, luminescence, 24 h. AID 485297; note: % of control where 0% means no effect; nearly all actives have a fitted effect of over 60% in size
#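 Stable Rab9-luc Huh7, 1500 cells/well, 2 h settle; cmpd in DMSO, 24 h, 37 °C/5% CO2; luciferase reagent 10 min RT; luminescence.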
# NPC1 promoter act – NPC1 promoter activation. hit rate 2.4% among 320,000. Potency, µM (doses to about 9.22 µM), inactives show at the top dose activation, usual class: activators. AID 485313. Huh7 NPC1 promoter luciferase reporter, 24 h; note: % of control where 0% means no effect; nearly all actives have a fitted effect of over 60% in size
#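 Quantitative HTS used a cell-based reporter: Huh7 cells stably bearing the NPC1 promoter upstream of luciferase were treated with compounds for 24 h, and promoter activation was read as luminescence.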
# FLuc counter – firefly luciferase modulation, counter-screen for miR-21 project | P08659 | purified FLuc, Km substrates, luminescence inhibition | Potency, µM (top dose mostly 57.5 µM), for the others: top-dose activity change, negative = inhibition, actives largely listed as inhibitors | hit rate 6.9% among 360,000;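 note: plate controls were vehicle for no effect and reference inhibitor for full effect; nearly all actives have a fitted effect of over 55% in size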
# Target sequence (P08659 whole entry, looked up): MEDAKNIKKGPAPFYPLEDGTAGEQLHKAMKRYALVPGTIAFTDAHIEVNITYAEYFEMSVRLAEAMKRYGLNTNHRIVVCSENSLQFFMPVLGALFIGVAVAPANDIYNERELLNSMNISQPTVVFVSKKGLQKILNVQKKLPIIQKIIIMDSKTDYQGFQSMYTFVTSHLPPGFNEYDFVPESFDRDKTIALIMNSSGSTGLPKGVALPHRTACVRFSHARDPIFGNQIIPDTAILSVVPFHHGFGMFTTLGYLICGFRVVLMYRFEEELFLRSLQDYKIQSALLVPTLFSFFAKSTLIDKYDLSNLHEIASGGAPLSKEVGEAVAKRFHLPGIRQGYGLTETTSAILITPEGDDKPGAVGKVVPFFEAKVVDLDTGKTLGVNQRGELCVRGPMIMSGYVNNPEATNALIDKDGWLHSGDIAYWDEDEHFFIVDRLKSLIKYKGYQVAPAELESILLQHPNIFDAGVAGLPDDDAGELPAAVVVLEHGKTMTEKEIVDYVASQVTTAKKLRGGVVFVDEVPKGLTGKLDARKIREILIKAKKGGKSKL
#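 Purified P. pyralis luciferase (10nM final) with 10uM D-luciferin and 10uM ATP (Km levels) in 50mM Tris acetate pH 7.5, 10mM Mg acetate, 0.01% Tween-20, 0.05% BSA; qHTS 6-point titration, ~60 µM downward; luminescence read.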
# SMN2 splice up – increases expression of the SMN2 splice variant; HEK293 SMN2-luciferase splicing reporter, luminescence, 30-36 h; AID 1458; hit rate 2.8% among 210,000; Potency, µM (doses to about 46.1 µM), for inactives: at the top dose activity change, positive = activation, most hits filed as activators; note: % of control where 0% means no effect; nearly all actives have a fitted effect of over 55% in size
#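 HEK293 cells carry an SMN2 […]–luciferase reporter in which exon 7 inclusion puts luciferase in frame. Cells were plated 10-12 h before compound addition, then incubated 30-36 h at 37C. ONE-Glo luminescence was read; sodium butyrate at 4.5 mM final served as control.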
# ELG1 DNA repair – blocks ELG1-dependent DNA repair in HEK293T cells; HEK293T ELG1-luciferase reporter, luminescence, 16 h; DNA damage induced by 5-fluorouridine; Potency, µM (top dose mostly 46.1 µM), for inactives: top-dose activity change, negative = inhibition, actives largely listed as inhibitors; hit rate 2.3% among 330,000; AID 504467; note: % is set by controls: 0 for no effect and ±100 for the full control effect; nearly all actives have a fitted effect of over 55% in size
#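 Luminescence from the luciferase reporter, measured 30 min after ONE-Glo reagent at room temperature, was the read-out. Beforehand, 2,000 cells per well were exposed for 16 hr at 37 °C to 5-fluorouridine together with compound or vehicle.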
# ELG1 genotoxic – induces genotoxicity in HEK293T cells with luciferase-tagged ELG1; HEK293T ELG1-luciferase reporter, luminescence, 16 h; Potency, µM (highest dose often 46 µM), for inactives: at the top dose activity change, positive = activation, usual class: activators; hit rate 1.3% among 330,000; note: % of control where 0% means no effect; nearly all actives have a fitted effect of over 60% in size
#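 Luminescence read-out: rising ELG1-luciferase signal, reflecting elevated ELG1 protein under genetic stress, flags genotoxic compounds. Cells were treated for 16 hr at 37 °C before ONE-Glo detection.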
# * = called active by the depositor; ? = inconclusive; . = no result shown; [ ] = dose if it differs, or a comment. Sampled rows, rich in hits. Any-hit rate of the full collection: about 9.3%. Calls come from the whole dose curve; as a rule, active = well fitted curve in the direction sought with a large enough effect; inconclusive = small, poorly fitted or top-dose-only effect, or another doubt; inactive = no such curve, though single readings can be large; an effect the other way counts as inactive or inconclusive. Potency is the fitted concentration of half-maximal effect.
SMILES,Rab9 promoter act,NPC1 promoter act,FLuc counter,SMN2 splice up,ELG1 DNA repair,ELG1 genotoxic
C[C@@H]1CN([C@@H](C)CO)C(=O)c2cccc(NC(=O)Nc3ccccc3)c2O[C@H]1CN(C)C(=O)Nc1cccc2ccccc12,.,.,.,.,-25.8%,-2.5%
O=C(NC(=S)NC(CO)Cc1ccccc1)c1ccc(F)cc1 (configuration not stated),3.98µM*,1.26µM*,0.0%,.,?,?
COc1ccc(C(=O)NC23CC4CC(CC(C4)C2)C3)cc1,17.7%,1.8%,7.57µM*,.,?,3.8%
Cc1cc(C(=O)Nc2nc3ccc(S(C)(=O)=O)cc3s2)c(C)o1,3.16µM*,?,0.849µM*,5.62µM*,?,8.2µM*
COc1ccc(-c2oc3ncnc(NCCN4CCOCC4)c3c2-c2ccc(OC)cc2)cc1,-6.0%,-1.5%,-1.7%,-12.7%,?,0.1%
O=C(Cc1ccc(F)cc1)NC1CC(=O)N(c2ccc3c(c2)OCCO3)C1 (configuration not stated),.,.,-4.0%,.,.,.
O=c1sc2ccccc2n1COc1ccccc1,-7.1%,14.8%,-2.3%,-17.1%,5.1%,6.5%
O=C(/C=C/c1ccccc1)NC1CCSC1=O (configuration not stated),21.3%,24.8%,?,15.8µM*,?,12.2%
O=C(Nc1ccc(C(F)(F)F)cc1)C1CCCN(c2cnccn2)C1 (configuration not stated),.,.,-2.1%,-20.1%,.,.
COc1ccc(/C=C/C(=O)NCCc2nc3ccccc3[nH]2)cc1,9.8%,1.1%,?,.,?,-1.0%
Cc1cc2[nH]cnc2c([N+](=O)[O-])c1C,-1.6%,-2.6%,0.6%,-0.4%,4.3%,5.2%
COc1cc(Cl)ccc1OCc1cc(C(=O)N2C[C@H]3CC[C@H]2C3)no1,1.41µM*,3.55µM*,8.49µM*,.,?,8.2µM*
O=c1oc2ccccc2cc1-c1nc(-c2cccs2)no1,.,.,0.601µM*,.,.,.
Cc1cc(/C=C2\SC(=S)NC2=O)c(C)n1C1CC1,?,?,6.75µM*,14.4%,?,15.8%
Cc1c(C(=O)Nc2nc(-c3ccc(F)cc3)ns2)oc2ccc(Cl)cc12,.,.,-8.4%,8.6%,.,.
C=CCOC(=O)C1=C(C)NC(SCC(=O)N(CC)CC)=C(C#N)C1c1ccccc1 (configuration not stated),-2.7%,2.6%,0.5%,-13.7%,16.4µM*,-8.8%
Cc1ccc(NC(=O)COC(=O)c2ccccc2Nc2ccccc2)cc1,-2.1%,1.3%,4.8%,-22.9%,4.9%,0.4%
Cc1ccc2nc(NC(=O)COC(=O)c3ccccn3)sc2c1,?,?,15.1µM*,?,?,0.0%
CC(C)(C)NC(=O)NC(=O)COc1ccc(Br)cc1Br,0.631µM*,1.26µM*,0.675µM*,6.31µM*,?,2.06µM*
Cc1ccc(-c2cc(C(=O)N3CCOCC3)no2)cc1,0.316µM*,0.316µM*,0.536µM*,.,?,?
COc1ccc2cc(CN(CC3CCCO3)C(=O)Nc3ccccc3OC)c(=O)[nH]c2c1 (configuration not stated),-32.6%,-26.7%,-8.6%,.,7.3µM*,-3.2%
COc1ccc(-c2cn3cc(C(=O)NN)ccc3n2)cc1,0.316µM*,?,7.57µM*,.,?,?
COc1ccc(CN(C(=O)c2cc3ccccc3oc2=O)C2CCS(=O)(=O)C2)cc1 (configuration not stated),2.7%,-4.3%,-12.7%,-6.6%,26.2%,7.1%
O=C(Nc1ccc(Cl)c(S(=O)(=O)N2CCOCC2)c1)c1ccc2c(c1)OCCO2,4.2%,-0.6%,26.9µM*,-53.2%,23.1µM*,-16.7%
CCOC(=O)C1OC1C(=O)NC(CC(C)C)C(=O)NCCC(C)C (configuration not stated),.,.,.,-11.0%,.,.
SMILES,Rab9 promoter act,NPC1 promoter act,FLuc counter,SMN2 splice up,ELG1 DNA repair,ELG1 genotoxic
Cc1nn(-c2ccc(N3CCCC3)nn2)c(C)c1CCC(=O)Nc1ccc(F)cc1F,.,.,-13.9%,.,.,.
Nc1nnc(SCC(=O)Nc2ccc(Cl)cc2)s1,.,.,-1.2%,.,.,.
Cc1ccc(C(=O)NCC(=O)OCc2csc(-c3ccccc3)n2)cc1,-6.6%,13.1%,?,?,?,?
O=C(N/N=C/c1ccccc1)NC1CCCCC1,22.0%,16.5%,?,25.6%,?,14.3%
Cc1cc(NS(=O)(=O)c2ccc(NC(=O)Cc3ccc([N+](=O)[O-])cc3)cc2)nc(C)n1,.,.,.,.,5.4%,-0.3%
COC(=O)c1c(-c2cccs2)csc1NC(=O)c1cccnc1,?,28.1%,16.9µM*,-1.2%,?,6.2%
COc1cccc(NC(=O)CCC(=O)N2Cc3ccccc3Oc3ncccc32)c1,.,.,-14.4%,.,.,.
CCOCC(=O)Nc1nc2ccc(C)cc2s1,1.78µM*,?,9.53µM*,10µM*,?,?
CN(C)CCNC(=O)c1sc2cccc(F)c2c1Cl,-0.1%,1.1%,2.7%,-2.8%,?,1.2%
Cc1c(C(=O)Nc2ccccc2Br)oc2ccc(S(=O)(=O)N3CCCCCC3)cc12,.,.,-1.6%,.,.,.
Cc1ccc(CN2c3ccccc3-c3nc(SCC(=O)Nc4c(C)cc(C)cc4C)ncc3S2(=O)=O)cc1,.,.,3.2%,.,.,.
Cc1ccc2nc(NC(=O)CSCC(=O)OCC(=O)c3ccccc3)sc2c1,-32.0%,-20.6%,16.9µM*,-25.6%,9.7%,3.8%
CC(=O)c1ccc(NC(=O)C2CCN(c3nnc(C)c4c(C)n(-c5ccccc5)nc34)CC2)cc1,.,.,-15.9%,.,.,.
CCCCNC(=O)CNC(=O)c1nn(-c2ccc(OC)cc2OC)c(=O)c2ccccc12,-0.9%,-2.4%,-5.4%,.,7.9%,1.6%
O=C(OCC(=O)c1cccs1)c1ccccc1,11.0%,21.0%,0.953µM*,-5.8%,?,?
O=C(c1cc(-c2ccco2)on1)N1CCOCC1,?,25.4%,?,20.3%,?,?
COc1cc(NC(=O)c2ccc3c(c2)OCO3)ccc1NC(=O)C(C)C,4.2%,18.3%,15.1µM*,-18.6%,15.9%,9.3%
Cc1ccc(C)c(S(=O)(=O)N2CCN(c3nc(-c4cccnc4)nc4ccccc34)CC2)c1,-3.8%,2.2%,.,.,18.3µM*,-6.1%
CN1CCN(c2ncnc3c2cnn3-c2cccc(Cl)c2)CC1,.,.,13.5µM*,.,.,.
Oc1[nH]c2ccccc2c1N=Nc1cccc(Cl)c1,?,29.6%,5.36µM*,.,?,?
CCOC(=O)c1cnc2c(ccc3ccccc32)c1Cl,5.3%,-2.8%,3.01µM*,.,?,?
O=C1CC(c2cccs2)Sc2nc3ccccc3n21 (configuration not stated),0.0%,-3.4%,3.38µM*,?,?,?
CC1(C)CC(=O)C(N=Nc2ccc(-c3ccccc3)cc2)=C(O)C1,14.9%,5.4%,2.13µM*,18.3%,?,?
